PubChem BioAssay (NCATS)
Several values for one entry are separate records, joined by “and”; a condition that tells them apart may be missing. Equal values may be shown once. Inconclusive results are not listed. A call without a number means that no potency is given here. A structure can be active in one record and inactive in another. Activity calls are given as the source filed them. Unless noted, calls come from the whole dose curve; as a rule, active = well fitted curve in the direction sought with a large enough effect; inconclusive = small, poorly fitted or top-dose-only effect, or another doubt; inactive = no such curve, though single readings can be large; an effect the other way counts as inactive or inconclusive.

What was measured:
[1] = target: Thioredoxin reductase 1, cytoplasmic (Rattus norvegicus) (UniProt O89049); test: qHTS Assay for Inhibitors of Mammalian Selenoprotein Thioredoxin Reductase 1 (TrxR1) (AID 488773); details: Potency: inhibition;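 note: drop in NADPH fluorescence over an 8 min run after selenite addition; series mostly up to about 57 µM; nearly all actives have a fitted effect of over 40% in size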
Thioredoxin reductase 1, cytoplasmic (Rattus norvegicus), sequence (O89049 whole entry, looked up): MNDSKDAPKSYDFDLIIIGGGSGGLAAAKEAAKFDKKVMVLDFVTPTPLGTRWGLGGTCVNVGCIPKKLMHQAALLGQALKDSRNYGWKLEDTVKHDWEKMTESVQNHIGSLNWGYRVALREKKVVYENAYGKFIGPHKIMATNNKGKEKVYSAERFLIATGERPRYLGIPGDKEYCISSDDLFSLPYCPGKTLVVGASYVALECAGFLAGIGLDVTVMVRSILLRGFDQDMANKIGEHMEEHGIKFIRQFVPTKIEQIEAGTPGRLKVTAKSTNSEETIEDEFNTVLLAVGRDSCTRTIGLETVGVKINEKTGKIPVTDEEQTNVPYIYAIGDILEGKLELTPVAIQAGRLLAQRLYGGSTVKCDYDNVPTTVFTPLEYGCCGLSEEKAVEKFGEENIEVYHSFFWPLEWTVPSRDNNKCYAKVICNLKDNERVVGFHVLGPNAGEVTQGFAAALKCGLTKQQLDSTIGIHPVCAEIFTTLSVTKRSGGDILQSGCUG
Procedure, shortened: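 Steps: enzyme (90 nM) plus NADPH (400 uM final), 5 min at ~22 deg C; compound added, 15 min; selenite (400 uM final) added; fluorescence followed for 8 min. Concentration-response curves derived from the normalized delta values.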

[2] = target: Chromobox protein homolog 1 (Homo sapiens) (UniProt P83916); test: qHTS Validation Assay for Inhibitors of HP1-beta Chromodomain Interactions with Methylated Histone Tails (AID 488953); note: nearly all actives have a fitted effect of over 50% in size; note: potency is the fitted concentration of half-maximal effect
Chromobox protein homolog 1 (Homo sapiens), sequence (P83916 whole entry, looked up): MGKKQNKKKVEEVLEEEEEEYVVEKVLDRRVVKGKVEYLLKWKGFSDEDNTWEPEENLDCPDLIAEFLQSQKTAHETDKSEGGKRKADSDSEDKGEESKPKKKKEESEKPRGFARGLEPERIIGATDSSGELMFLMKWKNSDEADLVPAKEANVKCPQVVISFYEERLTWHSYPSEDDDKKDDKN
Procedure, shortened: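 HP1-beta (50 nM) preformed 30 min with biotinylated H3(1-18)K9me3 peptide (50 nM) in PBS pH 7.4, 0.01% Tween-20. Compounds added for 30 min at room temperature. Complex disruption read by AlphaScreen with streptavidin donor/nickel chelate acceptor beads (10 ug/mL each).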

[3] = target: Methanococcus maripaludis chaperonin (MmCpn) (UniProt Q6LX38); test: High-Throughput Screening for Modulators of Cytosolic Chaperonin Activity: MmCpn Primary Screen (AID 488978);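 note: 50 nM MmCpn enzyme hydrolysing 30 µM ATP at 37 °C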
Methanococcus maripaludis chaperonin (MmCpn), sequence (Q6LX38 1-543): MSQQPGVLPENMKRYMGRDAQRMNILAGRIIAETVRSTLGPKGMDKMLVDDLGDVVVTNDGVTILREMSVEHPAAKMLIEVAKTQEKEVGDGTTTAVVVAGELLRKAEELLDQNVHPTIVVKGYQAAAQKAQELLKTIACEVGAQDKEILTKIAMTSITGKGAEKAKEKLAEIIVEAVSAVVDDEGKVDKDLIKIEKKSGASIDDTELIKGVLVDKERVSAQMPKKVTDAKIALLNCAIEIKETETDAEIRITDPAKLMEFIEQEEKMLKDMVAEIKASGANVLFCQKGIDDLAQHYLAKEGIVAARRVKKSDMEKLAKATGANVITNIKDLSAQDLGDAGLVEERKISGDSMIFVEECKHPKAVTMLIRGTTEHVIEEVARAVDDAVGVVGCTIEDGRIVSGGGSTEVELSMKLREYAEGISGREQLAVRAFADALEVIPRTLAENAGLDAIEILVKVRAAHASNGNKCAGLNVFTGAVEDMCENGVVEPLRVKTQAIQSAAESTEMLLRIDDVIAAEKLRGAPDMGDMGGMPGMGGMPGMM
Procedure, shortened: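 Steps: chaperonin 50 nM final; add compound, 5 min RT; start with ATP, 30 uM final; hold 10 min at 37C; add ADP Transcreener HTRF reagent, 5 min; read ex 320, em 590 and 665 nm.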

[4] = target: D(1A) dopamine receptor (Homo sapiens) (UniProt P21728); test: HTS Assay for Allosteric Agonists of the Human D1 Dopamine Receptor: Primary Screen for Agonists (AID 488981)
D(1A) dopamine receptor (Homo sapiens), sequence (P21728 whole entry, looked up): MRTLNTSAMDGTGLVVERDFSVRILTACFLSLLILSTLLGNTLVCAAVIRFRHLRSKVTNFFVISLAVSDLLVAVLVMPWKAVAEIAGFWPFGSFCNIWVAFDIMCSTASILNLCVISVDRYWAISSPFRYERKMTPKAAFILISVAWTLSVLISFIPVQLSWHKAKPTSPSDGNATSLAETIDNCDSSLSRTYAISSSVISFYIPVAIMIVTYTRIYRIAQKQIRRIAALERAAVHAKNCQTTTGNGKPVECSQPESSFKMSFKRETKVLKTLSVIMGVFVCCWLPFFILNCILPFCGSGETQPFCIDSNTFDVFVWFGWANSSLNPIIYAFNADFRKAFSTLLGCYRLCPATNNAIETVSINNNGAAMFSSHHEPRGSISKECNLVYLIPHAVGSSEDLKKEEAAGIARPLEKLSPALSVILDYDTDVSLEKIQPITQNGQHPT
Procedure, shortened: (§1)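 Tetracycline-induced HEK293 T-REx cells force-coupled to calcium signalling were incubated overnight at 30 C and dye-loaded at room temperature. Calcium flux over 180 s after compound addition flagged agonists; a further 180 s read after EC20 dopamine flagged potentiators.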

[5] = target: D(1A) dopamine receptor (Homo sapiens) (UniProt P21728); test: HTS Assay for Allosteric Agonists of the Human D1 Dopamine Receptor: Primary Screen for Antagonists (AID 488983);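 note: calcium flux response to an EC80 dopamine challenge measured with no-wash dye; nearly all actives have a fitted effect of over 65% in size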
Procedure, shortened: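 Tetracycline-induced HEK293 T-REx D1 line, force-coupled to calcium flux, read with no-wash calcium dye. Compound added after 10 s baseline, read 180 s for agonism, then EC80 dopamine added and read a further 180 s.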

[6] = Validation screen for small molecules that induce genotoxicity in human embryonic kidney (HEK293T) cells expressing luciferase-tagged ELG1 (AID 493106); note: potency is the fitted concentration of half-maximal effect
Procedure, shortened: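 HEK293T cells expressing luciferase-tagged ELG1, 2,000 cells/well, exposed to compound 16 hr at 37 °C, 5% CO2. Luciferase read after ONE-Glo, 30 min at room temperature; increased signal indicates genetic stress.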

[7] = target: ATPase family AAA domain-containing protein 5 (Homo sapiens) (UniProt Q96QE3); test: Validation screen for small molecules that inhibit ELG1-dependent DNA repair in human embryonic kidney (HEK293T) cells expressing luciferase-tagged ELG1 (AID 493107);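 note: cells co-treated with the DNA-damaging agent 5-fluorouridine alongside compound; series mostly up to about 46 µM; inhibitors lower the ELG1-luciferase luminescence signal; nearly all actives have a fitted effect of over 70% in size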
Procedure, shortened: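 HEK293T cells expressing luciferase-tagged ELG1, 2,000 per well, treated with 5-fluorouridine plus compound for 16 h at 37 C. ONE-Glo luminescence after 30 min at room temperature reports ELG1 reporter level.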

[8] = Nrf2 qHTS screen for inhibitors: Validation (AID 493153; active = well fitted inhibition curve with a large enough effect in the main read-out, with a control signal flat, not every such curve was filed as active); details: Potency: luciferase luminescence; viability change: measured here: cytotoxicity max response
Procedure, shortened: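 A549 cells carrying ARE-firefly luciferase reporter, 5000 cells/well in 5% FBS OPTI-MEM, treated with compound over a concentration series for 18-24 h at 37 C. Luciferase luminescence gave Nrf2 activity; CellTiter-Fluor fluorescence gave viability.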

[9] = qHTS for Inhibitors of Cell Surface uPA Generation: Validation Assay (AID 493164)
Procedure, shortened: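 RAW 264.7 cells (4000/well) were plated overnight, then exposed for 18 h at 37 C, 5% CO2 to compounds in a 7-point 1:5 titration (2.45 nM–38.3 uM final). Intracellular ATP was read by ATP-Lite luminescence.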

[10] = target: Transient receptor potential cation channel subfamily V member 1 (Homo sapiens) (UniProt Q8NER1); test: HTS Assay for Compounds that Act as Enhancers of the Vanilloid Receptor 1 (AID 488979)
Procedure, shortened: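 TRPV1-expressing cells loaded with Fluo-8 calcium dye; compounds added and calcium influx read kinetically for 3 min (agonist phase), then capsaicin at EC20 added and read 2 min more for enhancement. Fluorescence ex 480/em 520 nm.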

[11] = target: Thyrotropin receptor (Homo sapiens) (UniProt P16473); test: qHTS Assay for Antagonists of the Thyroid Stimulating Hormone Receptor (AID 488980); note: series mostly up to about 58 µM
Thyrotropin receptor (Homo sapiens), sequence (P16473 whole entry, looked up): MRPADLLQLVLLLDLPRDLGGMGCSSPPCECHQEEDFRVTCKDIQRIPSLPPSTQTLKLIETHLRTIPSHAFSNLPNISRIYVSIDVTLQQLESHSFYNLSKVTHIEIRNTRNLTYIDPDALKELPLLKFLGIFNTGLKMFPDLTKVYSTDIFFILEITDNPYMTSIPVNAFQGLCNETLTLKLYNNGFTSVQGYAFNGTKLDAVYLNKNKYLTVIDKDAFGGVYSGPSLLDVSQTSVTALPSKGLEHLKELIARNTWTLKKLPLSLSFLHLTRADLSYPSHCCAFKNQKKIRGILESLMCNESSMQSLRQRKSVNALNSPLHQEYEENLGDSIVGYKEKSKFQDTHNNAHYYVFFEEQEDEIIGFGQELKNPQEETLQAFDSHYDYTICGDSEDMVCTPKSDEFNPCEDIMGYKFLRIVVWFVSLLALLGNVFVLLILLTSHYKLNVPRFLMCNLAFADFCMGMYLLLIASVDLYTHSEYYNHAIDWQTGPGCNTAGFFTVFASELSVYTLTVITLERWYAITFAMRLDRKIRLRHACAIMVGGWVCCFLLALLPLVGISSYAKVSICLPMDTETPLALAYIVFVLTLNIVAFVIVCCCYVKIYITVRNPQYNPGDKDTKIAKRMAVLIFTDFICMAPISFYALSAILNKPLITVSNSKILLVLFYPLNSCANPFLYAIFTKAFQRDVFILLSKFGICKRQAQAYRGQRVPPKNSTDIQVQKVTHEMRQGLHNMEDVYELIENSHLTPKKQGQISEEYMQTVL
Procedure, shortened: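 Readout is cAMP by HTRF competition between cellular cAMP and cAMP-d2 for a cryptate-labelled antibody. Antagonism was assessed in TSHR-transfected HEK293 cells stimulated with 4 nM TSH (EC80, final) in the presence of RO 20-1724.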

[12] = target: Thyrotropin-releasing hormone receptor (Homo sapiens) (UniProt P34981); test: qHTS for Small Molecule Agonists and Allosteric Enhancers of Human TRH Receptor: Validation Screen for Agonists (AID 493127;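 active = calcium activation more than 3 SD above the typical response in the agonist read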); details: TRH receptor agonist cell assay; at 2 µM; stronger effect = higher value
Thyrotropin-releasing hormone receptor (Homo sapiens), sequence (P34981 whole entry, looked up): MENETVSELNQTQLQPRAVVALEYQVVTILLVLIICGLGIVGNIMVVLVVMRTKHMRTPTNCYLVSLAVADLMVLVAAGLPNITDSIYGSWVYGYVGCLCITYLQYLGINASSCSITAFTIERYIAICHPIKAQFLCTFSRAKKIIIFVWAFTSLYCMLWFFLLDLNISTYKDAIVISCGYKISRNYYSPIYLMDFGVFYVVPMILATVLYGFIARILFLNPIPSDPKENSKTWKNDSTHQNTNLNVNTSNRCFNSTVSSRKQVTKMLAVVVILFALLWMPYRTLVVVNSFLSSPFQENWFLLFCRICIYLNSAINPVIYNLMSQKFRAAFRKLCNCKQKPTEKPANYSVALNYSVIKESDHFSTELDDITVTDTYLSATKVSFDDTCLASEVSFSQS
Procedure, shortened: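 TRHR cells loaded with fluo-8 calcium dye; FDSS kinetic fluorescence (Ex 480/Em 530) read at 1 s/cycle after 23 nL compound addition. Agonist-mode calcium response recorded before the 10 nM TRH (EC20) addition.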

[13] = target: Galactokinase (Homo sapiens) (UniProt P51570); test: qHTS Validation Assay for Inhibitors of Human Galactokinase (GALK) (AID 493189)
Galactokinase (Homo sapiens), sequence (P51570 whole entry, looked up): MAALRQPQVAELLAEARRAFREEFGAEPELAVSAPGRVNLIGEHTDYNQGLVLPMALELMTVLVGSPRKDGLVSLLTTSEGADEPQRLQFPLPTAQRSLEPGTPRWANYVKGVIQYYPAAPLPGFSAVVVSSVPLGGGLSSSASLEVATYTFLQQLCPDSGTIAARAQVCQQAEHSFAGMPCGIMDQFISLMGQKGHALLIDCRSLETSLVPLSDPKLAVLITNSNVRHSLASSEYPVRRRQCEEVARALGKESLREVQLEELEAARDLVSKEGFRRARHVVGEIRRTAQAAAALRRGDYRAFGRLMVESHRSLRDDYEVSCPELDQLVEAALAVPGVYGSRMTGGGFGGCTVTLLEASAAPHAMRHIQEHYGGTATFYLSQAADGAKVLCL
Procedure, shortened: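 5 nM GALK / 100 uM galactose / 35 uM ATP, 20 mM HEPES pH8.0, 5 mM MgCl2, 60 mM NaCl, 1 mM DTT, 0.01% BSA (final). RT 1 h; Kinase-Glo Plus luminescence.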

[14] = Validation screen for small molecules that induce DNA re-replication in SW480 colon adenocarcinoma cells (AID 504364)
Procedure, shortened: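 SW480 cells (250/well) exposed 48 h at 37 C, 5% CO2, then Hoechst-stained 40 min. Nuclear DNA content imaged by fluorescence scanning (405 nm excitation, 500-530 nm emission); re-replication scored as increased nuclei with elevated intensity.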

[15] = target: Flap endonuclease 1 (Homo sapiens) (UniProt P39748); test: qHTS Validation Assay for the Inhibitors of Human Flap endonuclease 1 (FEN1) (AID 488816); note: potency is the fitted concentration of half-maximal effect
Flap endonuclease 1 (Homo sapiens), sequence (P39748 whole entry, looked up): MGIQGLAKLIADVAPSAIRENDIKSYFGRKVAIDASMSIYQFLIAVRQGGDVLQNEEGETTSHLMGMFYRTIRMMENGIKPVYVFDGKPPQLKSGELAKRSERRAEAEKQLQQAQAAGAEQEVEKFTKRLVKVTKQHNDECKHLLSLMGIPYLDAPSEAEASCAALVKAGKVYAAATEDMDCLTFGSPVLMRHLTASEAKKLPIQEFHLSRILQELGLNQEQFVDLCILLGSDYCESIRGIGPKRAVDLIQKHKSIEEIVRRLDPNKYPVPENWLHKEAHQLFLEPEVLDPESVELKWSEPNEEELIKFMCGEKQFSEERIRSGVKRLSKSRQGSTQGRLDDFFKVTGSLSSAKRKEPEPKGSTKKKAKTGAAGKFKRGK
Procedure, shortened: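 FEN1, dispensed as a 10 nM reagent, was preincubated with pin-transferred compounds for 15 min at room temperature before substrate was added (50 nM final). Plates were read at 0 and 15 min, and a four-parameter Hill equation was fitted to the concentration-response data.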

[16] = target: M-phase phosphoprotein 8 (Homo sapiens) (UniProt Q99549); test: qHTS Validation Assay for Inhibitors for MPP8 Chromodomain Interactions with Methylated Histone Tails (AID 488949); note: nearly all actives have a fitted effect of over 55% in size; note: potency is the fitted concentration of half-maximal effect
M-phase phosphoprotein 8 (Homo sapiens), sequence (Q99549 whole entry, looked up): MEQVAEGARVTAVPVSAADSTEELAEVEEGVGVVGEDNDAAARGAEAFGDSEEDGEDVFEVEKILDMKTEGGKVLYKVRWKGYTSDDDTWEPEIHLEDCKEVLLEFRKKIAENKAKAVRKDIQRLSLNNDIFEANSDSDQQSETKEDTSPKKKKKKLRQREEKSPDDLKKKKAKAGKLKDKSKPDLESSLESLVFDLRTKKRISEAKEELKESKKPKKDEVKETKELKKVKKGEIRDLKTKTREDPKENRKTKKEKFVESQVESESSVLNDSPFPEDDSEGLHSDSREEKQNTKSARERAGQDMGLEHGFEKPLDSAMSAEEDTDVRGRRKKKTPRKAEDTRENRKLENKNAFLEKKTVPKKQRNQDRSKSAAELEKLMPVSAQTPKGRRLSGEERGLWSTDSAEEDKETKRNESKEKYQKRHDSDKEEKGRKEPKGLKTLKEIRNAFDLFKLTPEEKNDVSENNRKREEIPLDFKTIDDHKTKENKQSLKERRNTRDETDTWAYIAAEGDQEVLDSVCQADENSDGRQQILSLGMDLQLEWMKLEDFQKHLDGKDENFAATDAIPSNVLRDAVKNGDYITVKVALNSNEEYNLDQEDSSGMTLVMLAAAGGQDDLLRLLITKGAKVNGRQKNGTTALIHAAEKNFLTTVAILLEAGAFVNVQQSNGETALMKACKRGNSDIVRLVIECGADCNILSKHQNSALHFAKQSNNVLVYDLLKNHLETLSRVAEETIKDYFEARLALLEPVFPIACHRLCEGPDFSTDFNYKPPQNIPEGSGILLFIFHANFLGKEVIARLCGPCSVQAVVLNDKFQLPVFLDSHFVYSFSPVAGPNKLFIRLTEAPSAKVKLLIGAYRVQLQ
Procedure, shortened: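 50 nM MPP8 + 50 nM b-H3K9me3 peptide, PBS pH 7.4/0.01% Tween-20, 30 min RT; + cpd 30 min RT; + AlphaScreen donor/Ni-chelate acceptor beads 10 ug/mL final, 30 min dark; luminescence read.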

[17] = target: D(1A) dopamine receptor (Homo sapiens) (UniProt P21728); test: HTS Assay for Allosteric Agonists of the Human D1 Dopamine Receptor: Primary Screen for Potentiators (AID 488982)
Procedure, shortened: as §1

[18] = target: ATP-dependent 6-phosphofructokinase (Trypanosoma brucei brucei) (UniProt O15648); test: qHTS Assay to Find Inhibitors of T. brucei phosphofructokinase: hit validation (AID 492961);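 note: luminescence reports ADP formed as PFK phosphorylates fructose-6-phosphate with ATP; series mostly up to about 51 µM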
ATP-dependent 6-phosphofructokinase (Trypanosoma brucei brucei), sequence (O15648 whole entry, looked up): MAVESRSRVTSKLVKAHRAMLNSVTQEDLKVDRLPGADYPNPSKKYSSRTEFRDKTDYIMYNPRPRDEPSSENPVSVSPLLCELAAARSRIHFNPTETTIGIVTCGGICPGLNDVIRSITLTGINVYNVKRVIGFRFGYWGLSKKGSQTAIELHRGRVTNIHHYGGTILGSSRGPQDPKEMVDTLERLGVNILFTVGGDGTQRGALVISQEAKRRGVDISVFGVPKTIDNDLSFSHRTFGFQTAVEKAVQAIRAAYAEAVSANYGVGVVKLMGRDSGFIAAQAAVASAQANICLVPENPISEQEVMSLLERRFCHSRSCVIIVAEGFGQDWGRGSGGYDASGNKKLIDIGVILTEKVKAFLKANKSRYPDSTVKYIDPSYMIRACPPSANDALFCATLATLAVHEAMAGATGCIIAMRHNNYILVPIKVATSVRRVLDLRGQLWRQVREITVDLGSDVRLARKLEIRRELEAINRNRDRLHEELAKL
Procedure, shortened: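 Reaction: 0.1 M triethanolamine pH 8.0, 5 mM MgCl2, F6P 0.5 mM, ATP 0.1 mM, PFK 1.25 nM, 45 min RT. Read-out: ADP-Glo luminescence. Analysis: concentration-response fits, classed by r2 and efficacy.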

Structure (SMILES) | Potency [1] | Potency [2] | outcome [3] | Potency [4] | Potency [5] | Potency [6] | Potency [7] | Potency [8] | viability change [8] | outcome [9] | outcome [10] | outcome [11] | activation [12] | Potency [13] | Potency [14] | Potency [15] | Potency [16] | Potency [17] | outcome [18]
CN1C2CC(OC(=O)[C@H](CO)c3ccccc3)CC1C1OC12 (stereo partly drawn) | inactive | inactive | inactive | inactive | inactive | inactive | inactive | inactive | -8.53% | inactive | – | – | – | – | – | – | – | – | –
Oc1ccccc1O | – | – | – | inactive | inactive | inactive | inactive | – | – | inactive | inactive | inactive | 0.375% (inactive) | inactive | inactive | – | – | – | –
CN1CCc2cc(O)c(O)cc2C(c2ccccc2)C1 (stereo not drawn) | – | inactive | – | inactive | – | inactive | inactive | inactive | -7.53% | inactive | inactive | inactive | -0.188% (inactive) | inactive | inactive | inactive | inactive | inactive | –
CCN1/C(=C/C(C)=O)Sc2ccc(OC)cc21 | inactive | – | inactive | inactive | inactive | inactive | – | inactive | -5.53% | inactive | inactive | inactive | -4.31% (inactive) | inactive | inactive | – | – | inactive | –
Nc1ccn([C@@H]2O[C@H](CO)[C@@H](O)[C@@H]2O)c(=O)n1 | – | – | – | – | – | – | – | – | – | – | inactive | – | -0.125% (inactive) | – | inactive | – | – | – | –
O=C(c1cc(O)c(O)c([N+](=O)[O-])c1)c1ccccc1F | inactive | – | – | inactive | inactive | inactive | – | – | – | inactive | inactive | inactive | -0.125% (inactive) | inactive | inactive | 21.2 µM (active) | – | inactive | –
O=C(/C=C/c1ccccc1)NCCO | – | – | – | – | – | – | – | – | – | – | – | – | – | – | – | – | – | – | inactive
O=C(O)c1cc(=O)c2c(Cl)cc(Cl)cc2[nH]1 | – | – | inactive | inactive | inactive | inactive | inactive | inactive | -1.84% | inactive | inactive | inactive | 1.56% (inactive) | inactive | inactive | inactive | inactive | – | –
O=C(O)CNC(=O)C(CS)Cc1ccccc1 (stereo not drawn) | – | inactive | inactive | inactive | inactive | inactive | inactive | inactive | 2.31% | inactive | inactive | inactive | 0.625% (inactive) | inactive | inactive | inactive | – | – | –
CC(C)NC[C@@H](O)c1ccc(O)c(O)c1 | – | – | inactive | inactive | – | inactive | inactive | inactive | 0.444% | inactive | – | – | – | – | – | inactive | inactive | inactive | –
CN[C@H](CC(C)C)C(=O)N[C@H]1C(=O)N[C@@H](CC(N)=O)C(=O)N[C@H]2C(=O)N[C@H]3C(=O)N[C@H](C(=O)N[C@H](C(=O)O)c4cc(O)cc(O)c4-c4cc3ccc4O)[C@H](O)c3ccc(c(Cl)c3)Oc3cc2cc(c3O[C@@H]2O[C@H](CO)[C@@H](O)[C@H](O)[C@H]2O[C@H]2C[C@](C)(N)[C@H](O)[C@H](C)O2)Oc2ccc(cc2Cl)[C@H]1O | – | – | – | – | – | – | – | – | – | – | inactive | inactive | -0.312% (inactive) | inactive | inactive | – | inactive | – | –
Cc1ccc(O)c(N=Nc2ccccc2)n1 | – | 44.7 µM (active) | – | inactive | inactive | 2.59 µM (active) | – | inactive | 0.002% | inactive | inactive | inactive | 0.875% (inactive) | – | inactive | inactive | 39.8 µM (active) and inactive | inactive | –
NCCCS(=O)(=O)O | – | – | – | inactive | inactive | – | inactive | inactive | -7.16% | inactive | inactive | inactive | 0.5% (inactive) | inactive | inactive | inactive | – | inactive | –
CC(C)(C)NCC(O)COc1nsnc1N1CCOCC1 (stereo not drawn) | – | – | – | – | – | – | – | – | – | – | inactive | – | – | inactive | inactive | – | inactive | – | –
C=C/C(C)=C/[C@@]1(C)SC(=O)C(C)=C1O | – | – | – | – | – | – | – | – | – | – | inactive | inactive | 0.875% (inactive) | inactive | inactive | – | 50.1 µM (active) | – | –
O=C(Nc1ccccc1)c1cc([N+](=O)[O-])ccc1Cl | – | – | inactive | inactive | inactive | inactive | – | inactive | -4.87% | inactive | inactive | inactive | 0.375% (inactive) | inactive | – | inactive | inactive | inactive | –
C=C[C@@H]1CN2CC[C@@H]1C[C@H]2[C@H](O)c1ccnc2ccc(OC)cc12 | – | inactive | – | inactive | – | inactive | inactive | inactive | -4.66% | inactive | – | – | – | – | inactive | – | – | inactive | –
COc1ccccc1CNCCCCCCNCCCCCCCCNCCCCCCNCc1ccccc1OC | – | inactive | inactive | inactive | – | inactive | inactive | inactive | -8.09% | inactive | inactive | inactive | 0.938% (inactive) | inactive | inactive | inactive | 50.1 µM (active) | – | –
Nc1ccc(C(=O)O)c(O)c1 | – | – | – | – | – | – | – | – | – | – | – | – | – | – | – | – | – | – | inactive
CCC1C(=O)OCC1Cc1cncn1C (stereo not drawn) | – | inactive | inactive | inactive | inactive | inactive | inactive | inactive | 6.63% and 6.13% | inactive | – | – | – | – | – | – | – | inactive | inactive
